Bioassay records: PubChem BioAssay, National Center for Advancing Translational Sciences (NCATS)
Rows were chosen to be rich in hits. Some 7.3% of all compounds tested hit in one or more screens of this group.
HCMV inh – inhibitors of human cytomegalovirus; 410,000 tested, 4.5% active; activity change, negative = inhibition, % at 57.5 µM; AID 1259415; HFF cells, HCMV-luciferase reporter, 72 h; active compounds read low; in the data active = activity change below about -60%; inconclusive = no clear call, values can overlap the other calls; inactive = above about -39%
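Human foreskin fibroblasts infected with luciferase-reporter HCMV at MOI 1 PFU/cell, compounds at two doses. Luciferase measured 72 h post infection; normalized to buffer-only basal and Salinomycin (10uM) controls.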
HCV inhibitor – blocks hepatitis C virus. Potency, µM (series often up to 41.8 µM), for the others: at the top dose activity change, negative = inhibition, usual class: inhibitors. Huh7.5.1 HCVcc-Cre infection, luciferase reporter, 44 h. 340,000 tested, 3.4% active; note: potency is the fitted concentration of half-maximal effect
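After 44 h co-culture of compound, cells and HCVcc-Cre (~0.5 moi), substrate is added for 15 min at room temperature and luciferase measured over 15 sec. Cells were seeded at 1,000/well and pre-cultured 4 h.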
FMDV antiviral – antivirals against foot and mouth disease virus | FMDV antiviral cell-based qHTS | Potency, µM (series often up to 57.9 µM), for inactives: at the highest dose activity change, negative = inhibition, usual class: inhibitors | 410,000 tested, 1.2% active; calls by dose curve; tested in HEK293T cells; note: read-out not given here; potency is the fitted concentration of half-maximal effect; nearly all actives have a fitted effect of over 45% in size
AmpC inh detg – AmpC beta-lactamase inhibition with detergent present; P00811; AmpC hydrolysis of nitrocefin, absorbance 480 nm, 0.01% Triton; Potency, µM (highest dose often 114 µM), for the others: at the top dose activity change, negative = inhibition, hits mostly inhibitors; 370,000 tested, 0.041% active;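 note: potency is the fitted concentration of half-maximal effect; 0% = no-compound wells and -100% = no-enzyme wells; nearly all actives have a fitted effect of over 25% in size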
Target sequence (P00811 whole entry, looked up): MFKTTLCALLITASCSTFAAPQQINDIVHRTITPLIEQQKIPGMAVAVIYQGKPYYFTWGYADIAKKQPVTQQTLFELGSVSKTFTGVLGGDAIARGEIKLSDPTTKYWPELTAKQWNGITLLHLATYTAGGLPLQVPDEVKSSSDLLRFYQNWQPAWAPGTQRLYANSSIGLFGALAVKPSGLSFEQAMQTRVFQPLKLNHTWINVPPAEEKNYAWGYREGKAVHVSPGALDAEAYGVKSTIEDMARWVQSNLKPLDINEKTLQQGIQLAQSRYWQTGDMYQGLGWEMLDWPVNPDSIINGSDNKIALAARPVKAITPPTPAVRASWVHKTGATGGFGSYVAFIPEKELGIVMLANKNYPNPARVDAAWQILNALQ
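AmpC (5.3 nM in the dispensed reagent) in 20 mM phosphate pH 7.0 with 0.01% (detergent screen) or 0.0001% Triton X-100 was preincubated with compounds for 15 min at room temperature. Nitrocefin was then added from an 800 uM solution, and hydrolysis was followed at 480 nm.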
AmpC inh no detg – inhibitors of E. coli AmpC beta-lactamase without detergent; Potency, µM (top dose mostly 57.1 µM), for inactives: at the top dose activity change, negative = inhibition, actives largely listed as inhibitors; AmpC nitrocefin hydrolysis, absorbance 480 nm, 0.0001% Triton; AID 485341; 330,000 tested, 0.52% active; P00811;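 note: potency is the fitted concentration of half-maximal effect; plate controls were no compound for no effect and no enzyme for full effect; nearly all actives have a fitted effect of over 20% in size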
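AmpC (5.3 nM in the dispensed reagent) in 20 mM phosphate pH 7.0 with 0.01% (detergent screen) or 0.0001% Triton X-100 was preincubated with compounds for 15 min at room temperature. Nitrocefin was then added from an 800 uM solution, and hydrolysis was followed at 480 nm.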
Starred values were filed as active, the others as inactive; ? = inconclusive; nt = no result given; [ ] = another dose, or the depositor's remark. Unless noted, calls come from the whole dose curve; as a rule, active = well fitted curve in the direction sought with a large enough effect; inconclusive = small, poorly fitted or top-dose-only effect, or another doubt; inactive = no such curve, though single readings can be large; an effect the other way counts as inactive or inconclusive. Unless noted, % is set by controls: 0 for no effect and ±100 for the full control effect.

SMILES	HCMV inh	HCV inhibitor	FMDV antiviral	AmpC inh detg	AmpC inh no detg
Cc1c(C(=O)NC(=S)Nc2ccccc2N2CCCC2)cccc1[N+](=O)[O-]	-29	3.5µM*	?	0%	-39%
CCOc1ccc(-c2cc(C(=O)Nc3cccc(C(F)(F)F)c3)[nH]n2)c(C)c1	?	nt	-11%	nt	nt
Cc1cccc(NC(=O)C(C)Sc2nnc(-c3cccnc3)o2)c1 (centres undefined)	51	-15%	-3%	-21%	-13%
CCOC(=O)c1ccc(NC(=O)Nc2c[nH]c(=O)[nH]c2=O)cc1	-5	nt	4%	-1%	nt
COc1ccc(C)cc1NC(=O)Cn1c(=O)c(C(F)(F)F)nc2ccccc21	11	nt	0%	3%	nt
COc1ccccc1N1CCN(c2nc3c(S(=O)(=O)c4ccccc4)nnn3c3ccc(Cl)cc23)CC1	6	nt	21%	-4%	nt
CCOc1ccc(OCC)c(NC(=O)CN(C)S(=O)(=O)c2ccc3c(c2)CCCC(=O)N3)c1	-21	nt	?	18%	nt
CC(C)(O)C1CC[C@@](C)([C@@H]2CC[C@]3(C)[C@H]2[C@H](O)CC2[C@@]4(C)CCC(O)C(C)(C)C4C(OC4OC(CO)C(O)C(O)C4O[C@@H]4OCC(O)C(O)C4O)C[C@]23C)O1 (some centres undefined)	-5	10%	-11%	nt	58%
CCOC(=O)c1cc2c(=O)n3ccccc3nc2n(Cc2ccco2)c1=NC(=O)c1cc(C)cc(C)c1	-77*	nt	0%	5%	nt
Cc1ccc(C)c(N(C(=O)CNC(=O)c2ccco2)C(C(=O)NC2CCCC2)c2ccncc2)c1 (centres undefined)	-9	13%	14%	?	-9%
CC(C)CCn1c(N)c(C(=O)OCC2CCCO2)c2nc3ccccc3nc21 (centres undefined)	-24	13µM*	-16%	-11%	105%
Cc1c(C(=O)N2CC3CCC2C3)sc2ncnc(NCCc3ccccn3)c12 (centres undefined)	nt	nt	-9%	nt	nt
O=C(c1ccccc1)c1ccc(Cn2cc(-c3ccccc3)nn2)cc1	?	1.4µM*	-6%	-12%	-36%
CCC1CCCCN1CCCNC(=O)c1c(C)oc2ncn(CC(C)C)c(=O)c12 (centres undefined)	2	nt	14%	23%	nt
Cc1ccccc1Nc1nnc(SCC2CCCCO2)s1 (centres undefined)	35	1%	8%	-7%	-23%
O=C(c1cc(F)c(F)cc1Cl)N1CCN(CCc2ccccc2)CC1	7	1%	-26%	2%	56%
CCS(=O)(=O)c1ncc(Cl)c(C(=O)N2CCN(c3ccc(OC)cc3)CC2)n1	-99*	nt	32µM*	0%	nt
Cc1ccc(NC(=O)C(=O)NCC(c2ccc3c(c2)OCO3)N2CCOCC2)cc1C (centres undefined)	-3	nt	-18%	1%	nt
C[C@H](CO)N1C[C@H](C)[C@@H](CN(C)C(=O)c2cnccn2)Oc2cc(C#CCC3CCCC3)ccc2S1(=O)=O	-16	nt	24%	nt	nt
CCN(CC)c1ccc(NC2=C(Cl)C(=O)c3ccccc3C2=O)cc1	nt	?	?	?	-23%
O=C(C1CCCCN1S(=O)(=O)c1ccccc1)N1CCN(C(c2ccccc2)c2ccccc2)CC1 (centres undefined)	32	13µM*	-19%	6%	7%
COc1cc(-c2cc(NC=O)c3ncc(-c4ccc(C(C)=O)cc4)n3c2)ccc1O	407	nt	-13%	nt	nt
CCc1ccc2nc(Nc3ccc(OC)cc3OC)c(C#N)cc2c1	-7	3.5µM*	13%	-1%	-16%
N#CCCN(C(=O)COC(=O)c1cccc(S(=O)(=O)N2CCCC2)c1)c1ccc(F)cc1	-75*	nt	-7%	2%	73%
COc1ccc(Nc2sc(C(=O)c3ccc(Cl)cc3)c(N)c2C(=O)Nc2ccccc2OC)cc1	?	?	-24%	-1%	-43%
SMILES	HCMV inh	HCV inhibitor	FMDV antiviral	AmpC inh detg	AmpC inh no detg
CC(=N)c1c(O)c2ccccc2oc1=O	2	2%	42%	3%	0%
COc1cccc(/C=C2\SC(=S)N(CCC(=O)NCCc3ccc(O)cc3)C2=O)c1	-100*	?	0%	0%	-49%
O=C(Cn1c(-c2ccccc2)c[n+]2ccsc12)c1ccc(Br)cc1	-74*	-5%	-12%	-8%	-9%[11.4 µM]
COc1cccc(C(=O)/C=C/Nc2cc(C)ccc2O)c1	-79*	2.2µM*	20%	?	-45%
C/C(=C\C(=O)c1ccccc1)Nc1ccc2c(c1)OCO2	37	3.2µM*	-10%	-12%	-38%
CN(CC(=O)Nc1ccccc1C(=O)NC1CC1)Cc1ccc(Cl)s1	-10	?	-20%	1%	-3%
CN(/N=C/c1ccccc1Cl)c1ncc(Cl)cc1C(F)(F)F	23	-4%	-14%	-10%	-21%
